Results as given in PubChem BioAssay (NCATS).
Results filed as inconclusive are left out. Active and inactive are the calls of the source. Unless noted, the call rests on the fitted dose curve; in most records, active means well fitted curve in the direction sought with a large enough effect; inconclusive means small, poorly fitted or top-dose-only effect, or another doubt; inactive means no such curve, though single readings can be large; an effect the other way counts as inactive or inconclusive.

What was measured:
[1] = target: DNA polymerase III PolC-type (Bacillus subtilis (strain 168)) (UniProt P13267); assay: qHTS Validation Assay for the Inhibitors of DNA Replication in Gram-Positive Bacteria (AID 485295);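 further: reconstituted holoenzyme with PolC plus beta clamp SSB and primase; PicoGreen fluorescence of double-stranded DNA made on primed circular M13 template; series mostly up to about 57 µM; 0% = DMSO wells and -100% = EDTA-quenched background wells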
Sequence of DNA polymerase III PolC-type (Bacillus subtilis (strain 168)) (P13267 whole entry, looked up): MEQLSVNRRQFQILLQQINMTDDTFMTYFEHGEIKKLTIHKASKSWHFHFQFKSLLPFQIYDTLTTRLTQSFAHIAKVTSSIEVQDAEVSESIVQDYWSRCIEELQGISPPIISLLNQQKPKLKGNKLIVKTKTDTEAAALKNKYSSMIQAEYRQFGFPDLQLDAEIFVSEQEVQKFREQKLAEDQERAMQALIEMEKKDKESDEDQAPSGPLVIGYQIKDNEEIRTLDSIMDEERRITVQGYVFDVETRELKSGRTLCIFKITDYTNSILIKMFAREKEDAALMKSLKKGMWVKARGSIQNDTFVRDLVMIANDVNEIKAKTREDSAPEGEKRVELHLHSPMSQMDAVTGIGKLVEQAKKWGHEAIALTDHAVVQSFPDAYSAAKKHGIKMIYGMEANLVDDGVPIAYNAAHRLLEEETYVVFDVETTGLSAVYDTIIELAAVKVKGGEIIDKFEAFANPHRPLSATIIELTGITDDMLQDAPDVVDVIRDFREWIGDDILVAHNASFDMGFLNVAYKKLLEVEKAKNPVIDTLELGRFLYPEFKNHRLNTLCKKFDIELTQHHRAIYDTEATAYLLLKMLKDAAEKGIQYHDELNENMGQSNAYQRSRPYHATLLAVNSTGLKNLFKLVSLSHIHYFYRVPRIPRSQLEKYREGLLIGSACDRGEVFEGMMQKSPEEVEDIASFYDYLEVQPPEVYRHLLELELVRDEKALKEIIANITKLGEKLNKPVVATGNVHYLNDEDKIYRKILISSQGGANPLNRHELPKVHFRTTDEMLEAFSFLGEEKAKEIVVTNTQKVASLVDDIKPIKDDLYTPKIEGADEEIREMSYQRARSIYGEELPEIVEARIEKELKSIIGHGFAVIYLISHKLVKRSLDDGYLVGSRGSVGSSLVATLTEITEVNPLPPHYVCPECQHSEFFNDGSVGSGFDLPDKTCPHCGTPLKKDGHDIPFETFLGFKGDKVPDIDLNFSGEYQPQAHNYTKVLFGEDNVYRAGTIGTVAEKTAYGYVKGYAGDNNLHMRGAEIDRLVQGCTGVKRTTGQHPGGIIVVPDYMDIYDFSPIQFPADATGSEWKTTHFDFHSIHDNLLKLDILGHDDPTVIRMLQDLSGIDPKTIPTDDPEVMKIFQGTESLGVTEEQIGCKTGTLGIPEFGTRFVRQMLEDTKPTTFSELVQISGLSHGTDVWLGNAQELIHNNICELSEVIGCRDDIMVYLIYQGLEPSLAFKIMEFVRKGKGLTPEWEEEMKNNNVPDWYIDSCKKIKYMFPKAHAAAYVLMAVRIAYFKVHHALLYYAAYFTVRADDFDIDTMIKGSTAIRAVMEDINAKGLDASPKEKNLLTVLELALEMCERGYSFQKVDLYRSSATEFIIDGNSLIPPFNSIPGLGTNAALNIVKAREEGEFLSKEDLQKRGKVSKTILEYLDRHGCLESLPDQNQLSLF
Outline: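 First, compound is mixed with the reconstituted replication complex and held at room temperature. Next, circular single-stranded M13Gori with nucleotides starts synthesis. Finally, PicoGreen in EDTA halts the reaction and stains double-stranded product for fluorescence reading.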

[2] = target: Tumor susceptibility gene 101 protein (Homo sapiens) (UniProt Q99816); assay: qHTS Validation Assay for Iinhibitors of HIV-1 Budding by Blocking the Interaction of PTAP/TSG101 (AID 485342; calls by dose curve; further: 0% is about no effect)
Sequence of Tumor susceptibility gene 101 protein (Homo sapiens) (Q99816 whole entry, looked up, the tested form may be a part): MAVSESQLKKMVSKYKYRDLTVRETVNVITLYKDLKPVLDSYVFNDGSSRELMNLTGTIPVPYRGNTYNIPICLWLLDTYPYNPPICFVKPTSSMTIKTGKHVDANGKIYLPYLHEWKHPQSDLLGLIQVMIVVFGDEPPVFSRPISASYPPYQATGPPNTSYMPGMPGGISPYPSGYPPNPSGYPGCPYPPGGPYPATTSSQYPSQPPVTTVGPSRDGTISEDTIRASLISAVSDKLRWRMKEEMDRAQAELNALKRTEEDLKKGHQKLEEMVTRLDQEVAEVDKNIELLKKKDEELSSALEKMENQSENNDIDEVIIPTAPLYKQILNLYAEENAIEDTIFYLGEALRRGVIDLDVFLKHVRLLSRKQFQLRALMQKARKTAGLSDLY
Outline: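 Binding of a FITC-tagged PTAP-motif peptide (50 nM) to the Tsg101 binding domain (10 uM) is monitored by fluorescence polarization. Compounds are pin-delivered before peptide addition, and incubation runs 20 min at room temperature.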

[3] = qHTS Validation Assay to Find Inhibitors of Chronic Active B-Cell Receptor Signaling (AID 485345; active means well fitted curve in the direction sought with a large enough effect in the main read-out, with a control signal flat, not every such curve was filed as active;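 further: 0% = untreated basal cells and 100% = 10 µM MG-132 proteasome inhibitor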)
Outline: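 TMD8 ABC-DLBCL cells with dox-inducible green luciferase–IκBα fusion and red native luciferase; compounds 46 uM–3 nM, 4 h at 37C with doxycycline in 0.5% FBS IMDM. Green/red ratio normalized to basal and 10 uM MG-132.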

[4] = target: Beta-2 adrenergic receptor (Homo sapiens) (UniProt P07550); assay: qHTS validation assay of beta-arrestin-biased ligands of beta2-adrenergic receptor (AID 485366); further: 0% is about no effect
Sequence of Beta-2 adrenergic receptor (Homo sapiens) (P07550 whole entry, looked up): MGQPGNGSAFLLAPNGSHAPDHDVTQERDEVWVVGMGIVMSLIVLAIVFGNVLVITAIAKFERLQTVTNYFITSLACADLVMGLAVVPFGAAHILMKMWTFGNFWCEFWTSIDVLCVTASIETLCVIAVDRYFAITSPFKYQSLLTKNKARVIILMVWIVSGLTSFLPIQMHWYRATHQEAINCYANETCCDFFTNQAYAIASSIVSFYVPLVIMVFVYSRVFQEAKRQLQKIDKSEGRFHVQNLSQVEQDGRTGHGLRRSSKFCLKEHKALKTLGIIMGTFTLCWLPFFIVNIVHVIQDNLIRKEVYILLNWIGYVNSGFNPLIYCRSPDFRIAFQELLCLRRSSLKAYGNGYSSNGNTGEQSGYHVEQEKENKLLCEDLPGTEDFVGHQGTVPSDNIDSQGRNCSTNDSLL
Outline: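 Compound series up to 46 microM applied to beta2-AR/beta-arrestin Tango cells, 18 hr, 37 degrees C, 5% CO2. Read-out: tTA-driven luciferase luminescence, converted to %Activity; concentration-response curves assigned curve classes.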

[5] = target: Thioredoxin reductase 1, cytoplasmic (Rattus norvegicus) (UniProt O89049); assay: qHTS Assay for Substrates of Mammalian Selenoprotein Thioredoxin Reductase 1 (TrxR1) (AID 488772);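 further: series mostly up to about 57 µM; 0% is about no effect; a drop in NADPH fluorescence below the no-compound background marks a TrxR1 substrate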
Sequence of Thioredoxin reductase 1, cytoplasmic (Rattus norvegicus) (O89049 whole entry, looked up): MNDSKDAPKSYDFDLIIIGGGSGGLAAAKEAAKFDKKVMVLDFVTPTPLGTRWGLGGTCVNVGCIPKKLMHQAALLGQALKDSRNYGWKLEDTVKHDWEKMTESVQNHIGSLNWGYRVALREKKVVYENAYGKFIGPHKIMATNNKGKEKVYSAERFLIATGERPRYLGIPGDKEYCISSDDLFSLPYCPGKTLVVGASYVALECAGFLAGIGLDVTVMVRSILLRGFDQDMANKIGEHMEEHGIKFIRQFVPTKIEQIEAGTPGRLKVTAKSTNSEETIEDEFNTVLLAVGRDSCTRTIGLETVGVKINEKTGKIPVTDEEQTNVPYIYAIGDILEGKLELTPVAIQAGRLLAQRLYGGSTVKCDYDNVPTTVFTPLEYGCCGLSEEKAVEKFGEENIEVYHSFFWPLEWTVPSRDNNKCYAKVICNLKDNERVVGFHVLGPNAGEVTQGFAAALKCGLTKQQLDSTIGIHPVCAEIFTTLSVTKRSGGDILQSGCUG
Outline: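 In this dual-purpose format, potential substrates are identified from the first fluorescence read after selenite addition, not from the 8-minute delta. Rat enzyme is preincubated with NADPH and then with compound at ~22 deg C.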

[6] = target: Thioredoxin reductase 1, cytoplasmic (Rattus norvegicus) (UniProt O89049); assay: qHTS Assay for Inhibitors of Mammalian Selenoprotein Thioredoxin Reductase 1 (TrxR1) (AID 488773);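 further: drop in NADPH fluorescence over an 8 min run after selenite addition; series mostly up to about 57 µM; on the % scale 0 is the no-effect control and ±100 the full control effect; nearly all actives have a fitted effect of over 40% in size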
Outline: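 Inhibition is scored from the loss of NADPH fluorescence between first and last reads of an 8-min kinetic run. Selenite (400 uM) was the substrate, added after 15 min compound preincubation at room temperature.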

[7] = target: Flap endonuclease 1 (Homo sapiens) (UniProt P39748); assay: qHTS Validation Assay for the Inhibitors of Human Flap endonuclease 1 (FEN1) (AID 488816); further: on the % scale 0 is the no-effect control and ±100 the full control effect
Sequence of Flap endonuclease 1 (Homo sapiens) (P39748 whole entry, looked up): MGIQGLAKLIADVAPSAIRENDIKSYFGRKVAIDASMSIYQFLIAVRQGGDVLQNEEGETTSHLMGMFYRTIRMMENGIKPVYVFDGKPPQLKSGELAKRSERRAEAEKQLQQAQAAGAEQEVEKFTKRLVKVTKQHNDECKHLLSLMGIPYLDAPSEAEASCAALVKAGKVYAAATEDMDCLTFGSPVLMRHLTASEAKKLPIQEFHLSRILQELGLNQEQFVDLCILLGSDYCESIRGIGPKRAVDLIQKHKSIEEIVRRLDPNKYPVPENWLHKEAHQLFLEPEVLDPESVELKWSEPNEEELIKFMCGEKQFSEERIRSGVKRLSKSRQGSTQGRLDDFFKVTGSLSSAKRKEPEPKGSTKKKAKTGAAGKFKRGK
Outline: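 Steps: add FEN1 (10 nM reagent) or buffer only; pin compounds; hold 15 min at room temperature; start with substrate, 50 nM final; read at 0 and 15 min; correct, normalize and fit a four-parameter Hill curve.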

[8] = target: Chromobox protein homolog 1 (Homo sapiens) (UniProt P83916); assay: qHTS Validation Assay for Inhibitors of HP1-beta Chromodomain Interactions with Methylated Histone Tails (AID 488953);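 further: loss of AlphaScreen luminescence from HP1-beta binding biotinylated H3K9me3 peptide; series mostly up to about 110 µM; on the % scale 0 is the no-effect control and ±100 the full control effect; nearly all actives have a fitted effect of over 50% in size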
Sequence of Chromobox protein homolog 1 (Homo sapiens) (P83916 whole entry, looked up): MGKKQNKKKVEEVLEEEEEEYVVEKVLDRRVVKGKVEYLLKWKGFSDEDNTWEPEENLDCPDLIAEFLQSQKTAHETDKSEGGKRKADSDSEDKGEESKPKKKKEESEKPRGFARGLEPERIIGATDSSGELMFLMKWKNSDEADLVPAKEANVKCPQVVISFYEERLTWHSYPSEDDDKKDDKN
Outline: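 Disruption of preformed HP1-beta:H3K9me3 peptide complexes (both 50 nM, PBS pH 7.4 with 0.01% Tween-20) is measured by AlphaScreen after 30 min compound exposure at room temperature, using streptavidin donor and nickel chelate acceptor beads at 10 ug/mL final.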

[9] = target: Methanococcus maripaludis chaperonin (MmCpn) (UniProt Q6LX38); assay: High-Throughput Screening for Modulators of Cytosolic Chaperonin Activity: MmCpn Primary Screen (AID 488978);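 further: 50 nM MmCpn enzyme hydrolysing 30 µM ATP at 37 °C; 0% is about no effect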
Sequence of Methanococcus maripaludis chaperonin (MmCpn) (Q6LX38 1-543): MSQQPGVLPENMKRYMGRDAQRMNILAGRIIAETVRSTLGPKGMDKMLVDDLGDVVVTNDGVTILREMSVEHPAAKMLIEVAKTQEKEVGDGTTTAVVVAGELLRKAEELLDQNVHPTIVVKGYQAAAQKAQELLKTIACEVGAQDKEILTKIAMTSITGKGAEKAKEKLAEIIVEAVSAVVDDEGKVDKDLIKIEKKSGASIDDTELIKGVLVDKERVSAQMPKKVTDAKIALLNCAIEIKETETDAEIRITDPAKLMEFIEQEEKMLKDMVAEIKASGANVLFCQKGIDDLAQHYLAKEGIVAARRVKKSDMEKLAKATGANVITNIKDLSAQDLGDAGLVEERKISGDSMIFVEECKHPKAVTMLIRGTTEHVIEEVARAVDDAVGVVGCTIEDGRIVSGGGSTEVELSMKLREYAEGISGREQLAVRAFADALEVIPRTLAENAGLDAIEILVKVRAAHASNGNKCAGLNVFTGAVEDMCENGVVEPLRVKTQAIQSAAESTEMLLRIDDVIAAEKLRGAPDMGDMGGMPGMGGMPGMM
Outline: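 Steps: chaperonin 50 nM final; add compound, 5 min RT; start with ATP, 30 uM final; hold 10 min at 37C; add ADP Transcreener HTRF reagent, 5 min; read ex 320, em 590 and 665 nm.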

[10] = target: D(1A) dopamine receptor (Homo sapiens) (UniProt P21728); assay: HTS Assay for Allosteric Agonists of the Human D1 Dopamine Receptor: Primary Screen for Agonists (AID 488981); further: 0% is about no effect
Sequence of D(1A) dopamine receptor (Homo sapiens) (P21728 whole entry, looked up): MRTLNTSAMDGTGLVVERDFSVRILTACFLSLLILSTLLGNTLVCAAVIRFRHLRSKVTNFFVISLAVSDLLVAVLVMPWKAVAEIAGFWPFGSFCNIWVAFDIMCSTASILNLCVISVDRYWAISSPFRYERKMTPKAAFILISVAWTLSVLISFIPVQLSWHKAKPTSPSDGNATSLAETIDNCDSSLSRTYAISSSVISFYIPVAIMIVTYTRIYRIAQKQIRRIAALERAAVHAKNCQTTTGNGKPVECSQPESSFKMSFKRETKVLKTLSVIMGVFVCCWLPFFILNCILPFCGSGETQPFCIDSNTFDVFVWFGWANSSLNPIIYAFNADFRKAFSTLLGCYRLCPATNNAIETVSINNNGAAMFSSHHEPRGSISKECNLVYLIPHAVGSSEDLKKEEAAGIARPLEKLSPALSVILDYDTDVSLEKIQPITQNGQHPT
Outline: (§1)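 Tetracycline-induced HEK293 T-REx cells force-coupled to calcium signalling were incubated overnight at 30 C and dye-loaded at room temperature. Calcium flux over 180 s after compound addition flagged agonists; a further 180 s read after EC20 dopamine flagged potentiators.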

[11] = target: D(1A) dopamine receptor (Homo sapiens) (UniProt P21728); assay: HTS Assay for Allosteric Agonists of the Human D1 Dopamine Receptor: Primary Screen for Potentiators (AID 488982); further: 0% is about no effect
Outline: as §1

[12] = target: D(1A) dopamine receptor (Homo sapiens) (UniProt P21728); assay: HTS Assay for Allosteric Agonists of the Human D1 Dopamine Receptor: Primary Screen for Antagonists (AID 488983);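 further: calcium flux response to an EC80 dopamine challenge measured with no-wash dye; on the % scale 0 is the no-effect control and ±100 the full control effect; nearly all actives have a fitted effect of over 65% in size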
Outline: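 Kinetic fluorescence at 1 cycle/sec tracked intracellular calcium in force-coupled, tetracycline-inducible HEK293 T-REx D1 cells. Loss of response to an EC80 dopamine dose, given 180 s after compound, marked antagonists.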

[13] = target: ATPase family AAA domain-containing protein 5 (Homo sapiens) (UniProt Q96QE3); assay: Validation screen for small molecules that inhibit ELG1-dependent DNA repair in human embryonic kidney (HEK293T) cells expressing luciferase-tagged ELG1 (AID 493107);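 further: cells co-treated with the DNA-damaging agent 5-fluorouridine alongside compound; series mostly up to about 46 µM; on the % scale 0 is the no-effect control and ±100 the full control effect; inhibitors lower the ELG1-luciferase luminescence signal; nearly all actives have a fitted effect of over 70% in size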
Outline: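 Cells are dispensed in 1536-well format, then 5-fluorouridine and compound are pinned in. After a 16 hr incubation at 37 °C and 5% CO2, ONE-Glo is added and luciferase measured on a CCD imager.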

[14] = Quantitative high throughput screen for delayed death inhibitors of the malarial parasite plastid, 96 hour incubation (AID 488745);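 further: luciferase-expressing P. falciparum in erythrocytes at 2% hematocrit and 0.1% parasitemia; series mostly up to about 29 µM; on the % scale 0 is the no-effect control and ±100 the full control effect; nearly all actives have a fitted effect of over 70% in size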
Outline: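 Readout is firefly luciferase luminescence from an integrated reporter in P. falciparum; lower signal marks inhibited growth. Cultures at 2% hematocrit and 0.1% parasitemia were treated with compound across two generations (96 h, 37 C, 5% CO2).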

[15] = Quantitative high throughput screen for delayed death inhibitors of the malarial parasite plastid, 48 hour incubation (AID 488752); further: on the % scale 0 is the no-effect control and ±100 the full control effect; nearly all actives have a fitted effect of over 65% in size
Outline: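 First, compound was pinned into RPMI 1640 medium containing 0.5% Albumax. Next, reporter-parasite-infected erythrocytes were added to 2% hematocrit and 0.1% parasitemia. After 48 h at 37 C under 5% CO2, luciferase detection reagent was added and luminescence read.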

[16] = target: Transient receptor potential cation channel subfamily V member 1 (Homo sapiens) (UniProt Q8NER1); assay: HTS Assay for Compounds that Act as Enhancers of the Vanilloid Receptor 1 (AID 488979); further: 0% is about no effect
Outline: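 TRPV1-expressing cells loaded with Fluo-8 calcium dye; compounds added and calcium influx read kinetically for 3 min (agonist phase), then capsaicin at EC20 added and read 2 min more for enhancement. Fluorescence ex 480/em 520 nm.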

[17] = target: Thyrotropin receptor (Homo sapiens) (UniProt P16473); assay: qHTS Assay for Antagonists of the Thyroid Stimulating Hormone Receptor (AID 488980); further: series mostly up to about 58 µM; 0% is about no effect
Outline: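 Readout is cAMP by HTRF competition between cellular cAMP and cAMP-d2 for a cryptate-labelled antibody. Antagonism was assessed in TSHR-transfected HEK293 cells stimulated with 4 nM TSH (EC80, final) in the presence of RO 20-1724.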

[18] = target: Thyrotropin-releasing hormone receptor (Homo sapiens) (UniProt P34981); assay: qHTS for Small Molecule Agonists and Allosteric Enhancers of Human TRH Receptor: Validation Screen for Agonists (AID 493127;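 active means calcium activation more than 3 SD above the typical response in the agonist read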;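 further: intracellular calcium rise by fluo-8 fluorescence before TRH EC20 addition; 0% is about no effect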); settings: TRH receptor agonist cell assay; at 2 µM; stronger effect = higher value
Sequence of Thyrotropin-releasing hormone receptor (Homo sapiens) (P34981 whole entry, looked up): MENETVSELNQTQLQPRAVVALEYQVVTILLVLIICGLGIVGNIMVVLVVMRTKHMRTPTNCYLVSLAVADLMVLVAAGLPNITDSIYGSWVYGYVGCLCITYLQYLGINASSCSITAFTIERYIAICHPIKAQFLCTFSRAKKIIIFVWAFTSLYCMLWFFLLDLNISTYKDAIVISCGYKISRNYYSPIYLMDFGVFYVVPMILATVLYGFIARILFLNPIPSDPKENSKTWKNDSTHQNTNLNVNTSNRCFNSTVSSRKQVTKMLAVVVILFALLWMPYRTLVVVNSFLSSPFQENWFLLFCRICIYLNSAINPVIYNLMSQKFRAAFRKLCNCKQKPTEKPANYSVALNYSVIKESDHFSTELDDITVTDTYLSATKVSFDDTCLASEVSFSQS
Outline: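 Compounds are added by online pintool to dye-loaded TRHR cells while fluorescence is recorded every second. A rise in calcium signal during the agonist read marks activation; a later 10 nM TRH addition (EC20) serves the separate enhancer mode.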

Measured: activation

C=CCc1cccc(C=NNC(=O)CN2CCN(Cc3ccccc3)CC2)c1O
not listed: [13] | [14] | [15] | [16] | [17] | [18]
inactive: all other assays above

C[C@H]1O[C@@H](n2cc(F)c(=O)[nH]c2=O)[C@H](O)[C@H]1O
not listed: [14] | [15] | [16] | [17] | [18]
inactive: all other assays above

CCNC(=O)[C@H]1O[C@@H](n2cnc3c(N)nc(NCCc4ccc(CCC(=O)O)cc4)nc32)[C@H](O)[C@H]1O
inactive: [14] | [15] | [16] | [17] | [18] 0.188%
